DUX4 txn inh: DUX4-mediated transcription inhibition; 293T-iDUX4 ZSCAN4-Gaussia luciferase reporter, 24 h; active compounds read low; activity change, negative = inhibition, % (no concentration beside the values); 37,000 tested, 0.8% active; AID 1224904;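 active means mean inhibition of at least 10% in the main channel, exceeding the control channel by a set limit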
Large screens that a line does not name were inactive; ! = not confirmed by another sample. Only a selection was taken, and hits are over-represented in it overall.

COc1ccccc1NC(=O)N[C@H]1CC[C@@H](CCn2cc(-c3cccnc3)nn2)O[C@@H]1CO	none
C/C=C/c1ccc([C@H]2[C@H](CO)N(C(=O)COC)[C@H]2CNC(=O)CC)cc1	none
C[C@H](CO)N1C[C@H](C)[C@H](CN(C)S(=O)(=O)c2cccc(F)c2)OCc2ccccc2-c2ccccc2C1=O	DUX4 txn inh -21
O=C(c1cccc(F)c1)N1CCCCN2[C@H](CO)[C@@H](c3ccc(-c4ccccc4)cc3)[C@H]2C1	none
CO[C@@H]1CN(C)C(=O)c2ccc(NC(=O)c3cnccn3)cc2OC[C@H](C)N(CC2CC2)C[C@@H]1C	none
COc1ccc(NC(=O)Nc2ccc3c(c2)[C@H]2C[C@H](CC(=O)N4CCN(C)CC4)O[C@H](CO)[C@H]2O3)cc1	none
O=C(c1ccccc1F)N1CC[C@@H]2[C@H](CO)Nc3ccc(C#Cc4ccc(F)cc4)cc3[C@@H]21	DUX4 txn inh -33
CN1C(=O)c2cc(NC(=O)c3ccc(F)c(F)c3)ccc2OC[C@@H]2O[C@@H](CC(=O)N[C@@H]3CCN(Cc4ccccc4)C3)CC[C@H]21	none
C[C@H]1CN([C@@H](C)CO)C(=O)c2ccccc2-c2ccccc2CO[C@@H]1CN(C)C(=O)c1ccncc1	none
Cc1cccc(S(=O)(=O)N2C[C@@H]3N[C@H](C2)C3c2ccc(-c3cncnc3)cc2)c1 (some centres undefined)	none
CO[C@H]1CN(C)C(=O)c2ccc(NC(=O)c3cnccn3)cc2OC[C@@H](C)N(C(=O)C2CC2)C[C@H]1C	none
COC(=O)[C@@H]1[C@@H](CO)[C@@H]2Cn3c(ccc(C4=CCCCC4)c3=O)[C@@H]2N1C(=O)C1CCC1	none
CCC(=O)N1CC[C@H]2[C@H](CO)Nc3ccc(C#Cc4cccc(OC)c4)cc3[C@H]21	none
COCC(=O)N(C)C[C@@H]1Oc2ncc(-c3ccc(F)cc3)cc2C(=O)N([C@@H](C)CO)C[C@H]1C	none
CNC(=O)C[C@H]1CC[C@@H]2[C@@H](COc3ccc(NC(=O)NCc4ccccc4)cc3C(=O)N2C)O1	none
OC[C@@H]1[C@@H](c2ccc(C#Cc3ccccc3)cc2)[C@@H]2CN(Cc3cncnc3)CCCCN12	none
OC[C@H]1[C@@H](c2ccc(-c3cccc(F)c3)cc2)[C@H]2CN(CCC(F)(F)F)CCCCN21	DUX4 txn inh -47
COc1cccc(S(=O)(=O)N2CCCCN3[C@@H](CO)[C@H](c4ccc(-c5cccnc5)cc4)[C@@H]3C2)c1	none
O=C(Cc1ccccc1)N1CC(=O)N2[C@@H](CO)[C@@H](c3ccc(C#CCc4ccccc4)cc3)[C@@H]2C1	none
CN1C(=O)c2cc(NC(=O)C3CCOCC3)ccc2OC[C@H]2O[C@@H](CC(=O)NCc3ccc4c(c3)OCO4)CC[C@@H]21	none
O=C(c1ccc2c(c1)OCO2)N1CC[C@@H]2[C@H](CO)Nc3ccc(-c4ccccc4)cc3[C@@H]21	none
COc1ccccc1-c1ccc([C@H]2[C@H](CO)N3CCCCN(Cc4ccncc4)C[C@@H]23)cc1	none
O=C1N[C@@H](Cc2ccccc2)COCc2cn(nn2)CC[C@H]1Cc1ccc(Cl)cc1	none
CCCNC(=O)N1CCC2(CC1)CN(C(=O)c1ccncc1)[C@@H](CO)c1[nH]c3cc(OC)ccc3c12	none
C/C=C/c1cccc(-c2nc(C(=O)NC3CCC3)cc3c2[C@H](CCO)N([S@@](=O)C(C)(C)C)C3)c1	none
CCCN1[C@H](C(=O)OC)[C@@H](CO)[C@@H]2Cn3c(ccc(-c4ccc(F)cc4)c3=O)[C@@H]21	none
COc1ccccc1CNC(=O)C[C@H]1C[C@@H]2c3cc(N(C)C)ccc3O[C@@H]2[C@H](CO)O1	none
C[C@H]1CN([C@@H](C)CO)C(=O)c2c(c3ccccc3n2C)-c2ccccc2CO[C@H]1CN(C)S(=O)(=O)CC(F)(F)F	none
Cc1ccccc1-c1ccc([C@H]2[C@H]3CN(C(=O)NC4CCCC4)CCCCN3[C@H]2CO)cc1	none
COc1ccc(NC(=O)N2CCCCN3[C@H](CO)[C@@H](c4ccc(C#CCC(C)C)cc4)[C@@H]3C2)cc1	DUX4 txn inh -17
O=C(Cc1ccccc1)N1CC(=O)N2[C@@H](CO)[C@H](c3ccc(C#CCc4ccccc4)cc3)[C@@H]2C1	none
COc1ccc(C#Cc2ccc([C@H]3[C@H](CO)N4CCCCN(C)C[C@@H]34)cc2)cc1	DUX4 txn inh -26
COCCNC(=O)C[C@H]1CC[C@H]2[C@@H](COC[C@@H](O)CN2Cc2cccc(-c3ccncc3)c2)O1	none
CC=Cc1ccc2n(c1=O)C[C@@H]1[C@@H](CO)[C@H](C(=O)N3CCN(C)CC3)N(Cc3ccccc3OC)[C@H]21 (mixture of isomers)	none
CCCNC(=O)N1C[C@@H]2N[C@H](C1)C2c1ccc(-c2cccc(F)c2)cc1 (some centres undefined)	DUX4 txn inh -43!
O=C(C[C@@H]1C[C@H]2c3cc(NC(=O)Nc4ccccc4F)ccc3O[C@H]2[C@H](CO)O1)NCc1cc(F)ccc1F	DUX4 txn inh -52
CC(C)CC#Cc1ccc([C@H]2[C@H](CO)N3C(=O)CN(C(=O)c4cccc(F)c4)C[C@@H]23)cc1	DUX4 txn inh -38
Cc1cccc(S(=O)(=O)N(C)C[C@H]2OCc3ccccc3-c3c(n(C)c4ccccc34)C(=O)N([C@H](C)CO)C[C@H]2C)c1	DUX4 txn inh -29
CS(=O)(=O)N1CCCCN2[C@H](CO)[C@@H](c3ccc(-c4cccc(C#N)c4)cc3)[C@H]2C1	none
O=C(C1CC1)N1CCCCN2[C@H](CO)[C@@H](c3ccc(-c4cccc(F)c4)cc3)[C@@H]2C1	DUX4 txn inh -23
O=C(c1ccc2c(c1)OCO2)N1CC(=O)N2[C@H](C1)[C@H](c1ccc(C#CC3CCCC3)cc1)[C@@H]2CO	none
OC[C@@H]1[C@H](c2ccc(C#Cc3ccccc3F)cc2)[C@@H]2CN(CC3CCOCC3)CCCCN12	none
COc1cccc(CN2CCCCN3[C@@H](CO)[C@@H](c4ccc(-c5ccccc5OC)cc4)[C@@H]3C2)c1	none
C[C@@H]1CN([C@H](C)CO)C(=O)c2ccccc2-c2ccccc2CO[C@H]1CN(C)S(=O)(=O)c1cccc(F)c1	none
COc1ccccc1-c1ccc(C2[C@@H]3CN(Cc4nccs4)C[C@H]2N3)cc1 (some centres undefined)	DUX4 txn inh -43
COc1cccc(-c2ccc(C3[C@@H]4CN(S(=O)(=O)c5ccccc5)C[C@H]3N4)cc2)c1 (some centres undefined)	DUX4 txn inh -20
COC(=O)C[C@@H]1CC[C@H]2[C@@H](COc3ccc(NC(=O)c4ccccc4F)cc3C(=O)N2C)O1	none
CO[C@H]1CN(C)C(=O)c2cc(NC(=O)c3ccno3)ccc2OC[C@@H](C)NC[C@H]1C	none
CN1CCCCN2[C@H](CO)[C@H](c3ccc(C#CC4(O)CCCC4)cc3)[C@@H]2C1	none
O=C(C[C@@H]1C[C@@H]2c3cc(NS(=O)(=O)c4ccccc4)ccc3O[C@@H]2[C@H](CO)O1)N1CCOCC1	none
COc1cccc(CN2CCCCN3[C@H](CO)[C@H](c4ccc(-c5cccc(C#N)c5)cc4)[C@@H]3C2)c1	none
COc1ccccc1NC(=O)N[C@@H]1CC[C@H](CC(=O)N[C@H](C)c2ccccc2)O[C@H]1CO	none
Cc1ccccc1-c1ccc([C@@H]2[C@H]3CN(C(=O)c4cccnc4)CC(=O)N3[C@H]2CO)cc1	none

Screening results (PubChem)
